The supplement of paper PMC6658780
Counter-ions that a name gives are not always drawn. ± gives the standard deviation of the averaged measurements.

The molecules below were run on Escherichia coli ATCC BAA-2469 (assay: percent growth inhibition of drug alone vs DMSO control; higher = more growth inhibition). Settings: antibiotic (0.125x MIC): none (0.1% DMSO); 7 µM.
Method: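 Prestwick drugs tested at 20 uM and 7 uM with an antibiotic at 0.125x MIC (16 mg/L when MIC >128 mg/L) against E. coli ATCC BAA-2469 (NDM-1) in CAMHB, 384-well plates, duplicate runs. Percent growth inhibition was computed from OD600 (24 h minus 0 h) relative to DMSO wells. Drug + DMSO-only wells are also given. […]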

| Compound | percent growth inhibition of drug alone [%] |
| --- | --- |
| CN1[C@@H]2CC[C@H]1C[C@@H](OC(=O)C(CO)c1ccccc1)C2 (some centres not stated) [Atropine sulfate monohydrate] | 1.11 ± 0.46 |
| NCC1(CC(=O)O)CCCCC1 [Gabapentin] | -0.379 ± 0.84 |
| O=C([O-])c1ccccc1-c1c2cc(Br)c(=O)cc-2oc2[c]([Hg+])c([O-])c(Br)cc12.[Na+].[Na+].[OH-] [Merbromin] | 0.201 ± 1.7 |
| Oc1cc(Cl)ccc1Oc1ccc(Cl)cc1Cl [Triclosan] | 103 ± 3.2 |
| O=C(CCCN1CCC2(CC1)C(=O)NCN2c1ccccc1)c1ccc(F)cc1 [Spiperone] | 3 ± 1.4 |
| C[C@]12CC[C@H](O)C[C@@H]1CC[C@@H]1[C@@H]2CC[C@]2(C)C(=O)CC[C@@H]12 [Epiandrosterone] | -0.756 ± 0.88 |

Same assay, conditions: antibiotic (0.125x MIC): none (0.1% DMSO); 20 µM

| Compound | percent growth inhibition of drug alone [%] |
| --- | --- |
| CN1[C@@H]2CC[C@H]1C[C@@H](OC(=O)C(CO)c1ccccc1)C2 (some centres not stated) [Atropine sulfate monohydrate] | -0.0722 ± 0.38 |
| NCC1(CC(=O)O)CCCCC1 [Gabapentin] | -1.41 ± 0.8 |
| O=C([O-])c1ccccc1-c1c2cc(Br)c(=O)cc-2oc2[c]([Hg+])c([O-])c(Br)cc12.[Na+].[Na+].[OH-] [Merbromin] | 38.2 ± 18 |
| Oc1cc(Cl)ccc1Oc1ccc(Cl)cc1Cl [Triclosan] | 107 ± 2.6 |
| O=C(CCCN1CCC2(CC1)C(=O)NCN2c1ccccc1)c1ccc(F)cc1 [Spiperone] | 2.07 ± 2.2 |
| C[C@]12CC[C@H](O)C[C@@H]1CC[C@@H]1[C@@H]2CC[C@]2(C)C(=O)CC[C@@H]12 [Epiandrosterone] | 1.48 ± 2.3 |
